This passage reports max response, outcome and Potency results from PubChem BioAssay (NCATS).

Structures are written as SMILES. Results filed as inconclusive are left out. Values without a mark were called inactive. Calls of active or inactive are those of the source. Calls come from the whole dose curve; as a rule, active = well fitted inhibition curve with a large enough effect; inconclusive = small, poorly fitted or top-dose-only effect; inactive = flat fitted curve, though single readings scatter.

Common to all, as to assay: Cytotoxic Profiling of Annotated Libraries Using Quantitative High-Throughput Screening (AID 1296008); note: nearly all actives have a fitted effect of over 60% in size
Holding throughout (details): Five cell lines viability, CellTiter-Glo ATP luminescence, 48-72 h; max response: hits give low values
(Cellular ATP, detected with luciferase, serves as a proxy for viable cell number.)

Assay [1] deals with HaCat. In outline:
(§1)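 Cells exposed to compounds for 48 or 72 hr at 37 degrees Celsius. Viability read as ATP-coupled luminescence with CellTiter-Glo after 10 min at room temperature.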

For assay [2], the system named is KB-3-1. The gist of the method: as §1
For assay [3], the system named is NIH3T3. The gist of the method:
as §1
% is set by controls: 0 for no effect and ±100 for the full control effect; potency is the fitted concentration of half-maximal effect.

As for `O=C(O)c1cccc(S(=O)(=O)N2CCc3ccccc3C2)c1`, the values for the max response in assay [1], in assay [2] and in assay [3] were -24.7%, 0.457% and -16.4%, respectively.

In the case of `OC[C@H]1O[C@@H](O[C@H]2[C@H](OCCc3ccccc3)O[C@H](CO)[C@@H](O)[C@@H]2O)[C@H](O)[C@@H](O)[C@@H]1O`, the results for the max response in assay [1], in assay [2] and in assay [3] were -12%, 5.74% and -1.68%, respectively.

For `C[C@@H]1[C@H]2[C@H](O[C@@H]3O[C@H](CO)[C@@H](O)[C@H](O)[C@H]3O)OC=C(C(=O)O)[C@H]2C[C@@H]1O`, the max response in assay [1] is -4.56%; in assay [2], -0.849%; in assay [3], -4.16%.

As for `CC(=O)c1c(O)cc(O[C@@H]2O[C@H](CO)[C@@H](O)[C@H](O)[C@H]2O)cc1O`, the max response in assay [1] was -1.69%; in assay [3], 1.77%. For the same compound, the compound was classed as inactive in assay [2].

With `CC1=C(C)C(=O)OC(C(C)C2CCC3C4C5OC5C5(O)CC(OC6OC(CO)C(OC7OC(C)C(O)C(O)C7O)C(O)C6O)CC(O)C5(C)C4CCC23C)C1` (centres undefined), the max response in assay [1] was 4.81%; in assay [3] it was 3.69%. Moreover, the compound was classed as inactive in assay [2].

For `COc1ccc(-c2ccc(-c3cn(C(=O)N4CCCCC4c4ccccc4)nn3)cc2)cc1` (centres undefined), the results for the max response in assay [1], in assay [2] and in assay [3] were -8.43%, -8.19% and 1.57%, respectively.

`Cc1cc2c(c(=O)[nH]1)OC(C(O)CC(C)C)O2` (centres undefined): the max response in assay [1] is -1.41%; in assay [2], -1.2%; in assay [3], -0.186%.

Take `CC(C)c1cc2c(c(O)c1O)[C@@]13CCCC(C)(C)[C@@H]1[C@H](OC3=O)C2=O`: the max response in assay [1] is -2.13%; in assay [2], -17.1%; in assay [3] it was 3.28%.

On to `CCC(=O)O[C@H]1C(C)(C)[C@H]([C@@H](O)C(=O)OC)[C@]2(C)C(=O)[C@@]1(O)[C@H]1O[C@]13C1CC(=O)O[C@@H](c4ccoc4)[C@]1(C)CCC32` (some centres undefined), for which the max response in assay [1] is -11.6%; in assay [2] it was -4.09%; in assay [3], -25.4%.

Consider `CC1(C)CC[C@]2(C(=O)O)[C@H](O)C[C@]3(C)C(=CCC4[C@@]5(C)CC[C@H](O[C@@H]6O[C@H](CO[C@@H]7OC[C@H](O)[C@H](O)[C@H]7O[C@@H]7OC[C@@H](O)[C@H](O)[C@H]7O)[C@@H](O)[C@H](O)[C@H]6O[C@@H]6O[C@H](CO)[C@@H](O)[C@H](O)[C@H]6O)C(C)(C)C5CC[C@]43C)[C@@H]2C1` (some centres undefined), for which the figures for the max response in assay [1], in assay [2] and in assay [3] were -11.7%, 4.84% and -6.3%, respectively.

Consider `CC(=O)O[C@@H]1c2c(C)coc2C(=O)[C@@]23O[C@@H]2CC[C@H](C)[C@@]13C`, for which the max response in assay [1] was -14.6%; in assay [2], 9.51%; in assay [3], 4.3%.

Turning to `CC1(C)CCCC2(C)C=C(C(=O)O)C(O)CC12` (centres undefined), the max response is -0.18% in assay [1], 1.72% in assay [2] and 1.16% in assay [3].

With `COc1ccc(/C=C/C(=O)O[C@H]2[C@H](O[C@H]3[C@@H]4C=CO[C@@H](O[C@@H]5O[C@H](CO)[C@@H](O)[C@H](O)[C@H]5O)[C@@H]4[C@@]4(CO)O[C@@H]34)O[C@@H](C)[C@H](O)[C@H]2OC(C)=O)cc1`, the max response is 2.92% in assay [1], 4.98% in assay [2] and -16.4% in assay [3].

Regarding `C[C@H](N)C(=O)N[C@@H](Cc1ccc(O)cc1)C(=O)N1CCC[C@H]1C(=O)NCC(=O)N[C@@H](CCCCN)C(=O)N[C@@H](Cc1ccccc1)C(N)=O`, the values for the max response in assay [1] and in assay [3] were -13.5% and 3.32%, respectively. For the same compound, the call in assay [2] was inactive.

Consider `C/C=C1\[C@H](OC2OC(COC3OC(CO)C(O)C(O)C3O)C(O)C(O)C2O)OC=C(C(=O)OC)[C@H]1CC(=O)OCCc1ccc(O)cc1` (some centres undefined), for which the max response in assay [1] is -0.414%; in assay [2] it was 2.72%; in assay [3] it was -38.2%.

With `CC(NC(=O)CCc1nc2ccccc2c(=O)[nH]1)c1ccccc1` (centres undefined), the max response in assay [1] was -2.07%; in assay [2] it was -4.27%; in assay [3] it was 2.87%.

Take `Cc1ccc(S(=O)(=O)Cc2nc(-c3ccc(C(=O)NCc4cccnc4)cc3)oc2C)cc1`: the Potency was 146 nM (active) in assay [1], 8.2 nM (active) in assay [2] and 73.1 nM (active) in assay [3].

Regarding `C[C@@H]1O[C@@H](O[C@H]2[C@H](O)[C@@H](C(=O)O)O[C@@H](O[C@H]3CC[C@@]4(C)C(CC[C@]5(C)C4CC=C4C6CC(C)(C)CC[C@]6(C(=O)O)CC[C@]45C)C3(C)C)[C@@H]2O[C@@H]2OC[C@@H](O)[C@H](O)[C@H]2O)[C@H](O)[C@H](O)[C@H]1O` (some centres undefined), the max response in assay [1] was -12.7%; in assay [2] it was 9.7%; in assay [3], 0.526%.
